Reference: PubChem BioAssay (Tox21)
Active and inactive are the calls of the source. Calls follow the shape of the dose curve; as a rule, active = well fitted curve in the direction sought with a large enough effect in the repeat runs; inconclusive = weak or mixed curves; inactive = flat fitted curve, though single readings scatter. Non-standard residues stand in square brackets, D forms with d. Residues, ends and D or L forms follow the SMILES beside them. pGlu = O=C1CC[C@@H](C(=O)O)N1

Key:
[1] = qHTS assay to test for compound auto fluorescence at 535 nm (green) in HEK293 cells (AID 720680)
[2] = qHTS assay to test for compound auto fluorescence at 460 nm (blue) in HEK293 cell free culture (AID 720681)
Outline: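 Blue fluorescence (Ex 405/Em 460 nm, triamterene-equivalent) was read immediately after pin transfer of compound or DMSO into medium (DMEM, 10% FBS) without cells.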

[3] = qHTS assay to test for compound auto fluorescence at 535 nm (green) in HEK293 cell free culture (AID 720682)
Outline: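 Fluorescein serves as the green reference fluorophore; each compound's intrinsic emission at 535 nm (excitation 485 nm) is reported as an equivalent amount of that dye, measured in serum-containing DMEM without cells.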

[4] = qHTS assay to test for compound auto fluorescence at 590 nm (red) in HEK293 cell free culture (AID 720683)
Outline: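 Red-channel autofluorescence of compounds in culture medium (DMEM, 10% FBS), no cells, measured at 540/590 nm. Rose Bengal sodium is the reference fluorophore for equivalence.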

[5] = qHTS assay to test for compound auto fluorescence at 590 nm (red) in HepG2 cell free culture (AID 720684)
Outline: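 Plate contents were MEM with 10% FBS plus test compound or DMSO, no cells. Fluorescence was recorded with 540 nm excitation and 590 nm emission.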

[6] = qHTS assay to test for compound auto fluorescence at 460 nm (blue) in HepG2 cell free culture (AID 720685)
Outline: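 Compound (23 nL) or DMSO pinned into cell-free MEM with 10% FBS; blue fluorescence read at 405/460 nm excitation/emission, expressed as auto-fluorescence equivalency to triamterene.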

[7] = qHTS assay to test for compound auto fluorescence at 535 nm (green) in HepG2 cell free culture (AID 720686)
[8] = qHTS assay to test for compound auto fluorescence at 460 nm (blue) in HepG2 cells (AID 720687)
Outline: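 Blue-channel autofluorescence (Ex/Em 405/460 nm, triamterene-equivalent) was measured after 1 hr compound exposure at 37 C, 5% CO2. Cells were HepG2, plated overnight at 37 C in MEM plus 10% FBS.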

Measured: Potency

NC(=S)N=Nc1ccc(NN=C(N)N)cc1
inactive: all assays above

C=C(NC(=O)C(=C)NC(=O)c1csc(C2=N[C@@H]3c4csc(n4)[C@H]4NC(=O)c5csc(n5)[C@H]([C@](C)(O)[C@@H](C)O)NC(=O)[C@H]5CSC(=N5)C(=CC)NC(=O)C([C@@H](C)O)NC(=O)c5csc(n5)[C@]3(CC2)NC(=O)[C@H](C)NC(=O)C(=C)NC(=O)[C@H](C)NC(=O)C([C@@H](C)CC)NC2C=Cc3c([C@H](C)O)cc(nc3C2O)C(=O)O[C@@H]4C)n1)C(N)=O (some centres undefined)
inactive: all assays above

CC[C@@H]1/C=C(\C)C[C@H](C)C[C@H](OC)[C@H]2O[C@@](O)(C(=O)C(=O)N3CCCC[C@H]3C(=O)O[C@H](/C(C)=C/[C@@H]3CC[C@@H](Cl)[C@H](OC)C3)[C@H](C)[C@@H](O)CC1=O)[C@H](C)C[C@@H]2OC
inactive: all assays above

CN(CCO)CC(O)Cn1cnc2c1c(=O)n(C)c(=O)n2C (centres undefined) (tested in a mixture with another compound)
inactive: all assays above

C=CC1=C(C)C2=CC3=NC(=C(CC(=O)[O-])C4=NC(=C(C)C4=C([O-])[O-])C=c4[n-]c(c(C)c4CC)=CC1=N2)C(CCC(=O)[O-])C3C.[Cu+2].[Na+].[Na+].[Na+] (centres undefined)
inactive: all assays above

C=C1/C(=C\C=C2/CCC[C@]3(C)[C@@H]([C@H](C)OCCC(C)(C)O)CC[C@@H]23)C[C@@H](O)C[C@@H]1O
inactive: all assays above

CC[C@H](C)[C@H](NC(=O)[C@H](Cc1ccccc1)NC(=O)[C@H](C)NC(=O)[C@H](CC(=O)O)NC(=O)[C@H](CCCCN)NC(=O)[C@H](CO)NC(=O)[C@@H]1CCCN1C(=O)[C@@H]1CCC(=O)N1)C(=O)NCC(=O)N[C@@H](CC(C)C)C(=O)N[C@@H](CCSC)C(N)=O ([pGlu]PSKDAFIGLM-NH2)
inactive: all assays above

CC(=O)[C@@]1(O)CC[C@H]2[C@@H]3C=C(Cl)C4=CC(=O)CC[C@]4(C)[C@H]3CC[C@@]21C
inactive: all assays above

COc1ccc(C[C@H](N)C(=O)N[C@H]2[C@@H](O)[C@H](n3cnc4c(N(C)C)ncnc43)O[C@@H]2CO)cc1
inactive: all assays above

CCC(Oc1ccccc1)C(=O)N[C@@H]1C(=O)N2[C@@H]1SC(C)(C)[C@@H]2C(=O)O (some centres undefined)
inactive: all assays above

CCOC(=O)Nc1ccc2c(c1)N(C(=O)CN(C)C)c1ccccc1CC2
inactive: all assays above

C=CCOc1ccc(CC(=O)O)cc1Cl
inactive: all assays above

CCCOc1ccc2nc(NC(=O)OC)sc2c1
inactive: all assays above

CC(O)CN(C)C (centres undefined)
inactive: all assays above

OC[C@H]1OC([S-])[C@H](O)[C@@H](O)[C@@H]1O.[Au+] (some centres undefined)
inactive: all assays above

Cc1cccc(Nc2ncccc2C(=O)O)c1C
inactive: all assays above

CS(=O)(=O)Nc1cc2occ(NC=O)c(=O)c2cc1Oc1ccccc1
inactive: all assays above

CC(=O)Nc1ccc(OC(=O)c2ccccc2O)cc1
inactive: all assays above

CC(C)(C)C(=O)OCOC(=O)[C@@H]1N2C(=O)[C@@H](N=CN3CCCCCC3)[C@H]2SC1(C)C
inactive: all assays above

CC(CCc1ccc(O)cc1)NCC(O)c1ccc(O)cc1 (centres undefined)
inactive: all assays above

CC(CN(C)C)CN1c2ccccc2S(=O)(=O)c2ccccc21 (centres undefined)
inactive: all assays above

CCCCCCCCCCCCCCCCCC(=O)OCC(C)O (centres undefined)
inactive: all assays above

CS(=O)(=O)NC(=O)CCC/C=C\C[C@H]1C(=O)C[C@@H](O)[C@@H]1/C=C/[C@H](O)COc1ccccc1
inactive: all assays above

CNC(C)CCC=C(C)C (centres undefined)
inactive: all assays above

CC1(C)S[C@@H]2[C@H](NC(=O)C(N)c3ccccc3)C(=O)N2[C@H]1C(=O)OC1OC(=O)c2ccccc21 (some centres undefined)
inactive: all assays above

CCC(=O)OCC(=O)[C@@]1(OC(=O)CC)[C@@H](C)C[C@H]2[C@@H]3CCC4=CC(=O)C=C[C@]4(C)[C@@]3(F)[C@@H](O)C[C@@]21C
inactive: all assays above

COc1cc([C@@H]2c3cc4c(cc3C(O[C@@H]3O[C@@H]5CO[C@@H](C)O[C@H]5[C@H](O)[C@H]3O)C3COC(=O)[C@@H]32)OCO4)cc(OC)c1OP(=O)(O)O (some centres undefined)
inactive: all assays above

O=C(NNCNNC(=O)c1ccncc1)c1ccncc1
inactive: all assays above

O=C(O)[C@H]1/C(=C/CO)O[C@@H]2CC(=O)N21
inactive: all assays above

Cc1c(Cl)cccc1Nc1ncccc1C(=O)O
inactive: all assays above

NC(Cc1ccccc1)C(=O)O (centres undefined)
inactive: all assays above

NC(N)=NCC1COc2ccccc2O1 (centres undefined)
inactive: all assays above

CN=C1C=CC(=C(c2ccc(N(C)C)cc2)c2ccc(N(C)C)cc2)C=C1
inactive: all assays above

C/C=C1\NC(=O)[C@H]2CSSCC/C=C/[C@H](CC(=O)N[C@H](C(C)C)C(=O)N2)OC(=O)C(C(C)C)NC1=O (some centres undefined)
inactive: all assays above

CC(C(=O)O)c1ccc(C2CCCCC2)c2ccccc12 (centres undefined)
inactive: all assays above

O=C(CCCN1CCC(n2c(=S)[nH]c3ccccc32)CC1)c1ccc(F)cc1
inactive: all assays above

CCC(=O)OCC(=O)[C@@]1(OC(=O)CC)[C@@H](C)C[C@H]2[C@@H]3CCC4=CC(=O)C=C[C@]4(C)[C@@]3(Cl)[C@@H](O)C[C@@]21C
inactive: all assays above

Cn1nnnc1SCC1=C(C(=O)O)N2C(=O)[C@@H](NC(=O)[C@H](OC=O)c3ccccc3)[C@H]2SC1
inactive: all assays above

CCCCC/C=C\C/C=C\C/C=C\CCCCC(=O)O
inactive: all assays above

NC(=O)c1ccc[n+]([C@@H]2O[C@H](COP(=O)([O-])OP(=O)(O)OC[C@H]3O[C@@H](n4cnc5c(N)ncnc54)[C@H](O)[C@@H]3O)[C@@H](O)[C@H]2O)c1
inactive: all assays above

O=P(O)(O)OC[C@H](O)CO
inactive: all assays above

O=S(O)CNc1ccc(S(=O)(=O)c2ccc(NCS(=O)O)cc2)cc1
inactive: all assays above

CNC(C)[C@@H]1CC[C@@H](N)[C@@H](O[C@H]2[C@H](O)[C@@H](O[C@H]3OC[C@](C)(O)[C@H](NC)[C@H]3O)[C@H](N)C[C@@H]2N)O1 (some centres undefined)
inactive: all assays above
